Several values for one entry are separate records, joined by “and”; a condition that tells them apart may be missing. Equal values may be shown once. The panel holds about 79,000 compounds, 15% with a hit somewhere; the sample as a whole holds those more often. Activity calls are given as the source filed them. No stated cut-off is given here; in the data, active means growth inhibition above about 70%; inactive means the rest.
Key:
[1] = NCI Yeast Anticancer Drug Screen. Data for the rad50 strain (AID 155);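 further: 0% = growth of vehicle-only cultures of the same strain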; settings: S. cerevisiae rad50 strain growth inhibition, stronger effect = higher value; at 50.0 µM unless noted
Procedure, shortened: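 Compounds were tested on a yeast strain with an engineered DNA damage repair alteration; the reported value is growth inhibition normalised to vehicle treatment.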

[2] = NCI Yeast Anticancer Drug Screen. Data for the mec2-1 strain (AID 157); settings: S. cerevisiae mec2-1 strain, stronger effect = higher value; at 50.0 µM unless noted
Procedure, shortened: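 mec2-1 yeast strain, carrying an alteration in DNA damage repair or cell cycle control, was exposed to compounds; growth inhibition was measured relative to vehicle-treated controls.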

[3] = NCI Yeast Anticancer Drug Screen. Data for the sgs1 mgt1 strain (AID 161);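 further: 0% = growth of cultures given vehicle only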; settings: S. cerevisiae sgs1 mgt1 strain, stronger effect = higher value; at 50.0 µM unless noted
Procedure, shortened: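 This yeast growth screen uses a strain with defined DNA-repair lesions; compound-treated growth is compared with vehicle-treated growth.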

[4] = NCI Yeast Anticancer Drug Screen. Data for the cln2 rad14 strain (AID 165);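 further: 0% = growth equal to vehicle treated cultures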; settings: S. cerevisiae cln2 rad14 strain, stronger effect = higher value; at 50.0 µM unless noted
Procedure, shortened: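 Yeast carrying cln2 and rad14 alterations (cell cycle control and DNA damage repair) were exposed to compounds. Growth inhibition was measured against vehicle-treated controls.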

[5] = NCI Yeast Anticancer Drug Screen. Data for the bub3 strain (AID 167); settings: S. cerevisiae bub3 mutant strain, stronger effect = higher value; at 50.0 µM unless noted
Procedure, shortened: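 Growth of a checkpoint-deficient yeast mutant is measured after compound exposure. Values represent inhibition relative to vehicle.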

[6] = NCI Yeast Anticancer Drug Screen. Data for the mlh1 rad18 strain (AID 175); settings: S. cerevisiae mlh1 rad18 strain growth inhibition, stronger effect = higher value; at 50.0 µM unless noted
Procedure, shortened: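 Growth inhibition of the yeast strain was measured after compound exposure and expressed relative to vehicle-treated controls. The strain carries defined defects in DNA damage repair.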

Measured: growth inhibition

O=c1n(-c2ccccc2)c(=O)n(-c2ccccc2)c(=O)n1-c1ccccc1
inactive: [1] -2.2% | [2] -13.2% | [3] -17.1% | [4] 5% | [5] 7.45% | [6] -14.7%

Nc1ncnc2c1c(-c1nnc(-c3ccccc3)c(-c3ccccc3)n1)cn2C1OC(CO)C(O)C1O (stereo not given)
inactive: [1] 44.1% | [2] -2.8% | [3] 38% | [4] -13.3% | [5] -4.25% | [6] 9.9%

O=C1c2sc(-c3ccc(Cl)cc3)cc2-n2cccc21
inactive: [1] 9.3% | [2] 15.4% | [3] 2.15% | [4] 2.5% | [5] -9.2% | [6] 26.2%

CCCCCCCCCCCCSC(=S)c1c(C)[nH]n(CCCCCCCCCCCC)c1=O
inactive: [1] 39.9% | [2] 25.9% | [3] 42.3% | [4] 26.2% | [5] 21.9% | [6] 12.8%

CC(O)C(C(=O)O)N(CC1(O)OCC(O)C(O)C1O)N=O (stereo not given)
inactive: [1] -4.5% | [2] -13.9% | [3] 11.3% | [4] 1.2% | [5] -2.65% | [6] -7.45%

CCCCCCCCCOCC(=O)O
inactive: [1] 34.4% | [2] 5.55% | [3] 7.5% | [4] 3.15% | [5] 2.3% | [6] 6.4%

COc1ccc(NC(=O)CC/C(CC(=O)c2ccco2)=N/NC(=O)C(N)=O)cc1
inactive: [1] -4% | [2] -10.4% | [3] -15.8% | [4] -7.15% | [5] -14.1% | [6] -18.1%

Cc1[nH]c(=O)cc2c1[nH]c1ccccc12
inactive: [1] -0.4% | [2] -6.7% | [3] -0.15% | [4] -44.2% | [5] 1.3% | [6] -1.05%

CC(C)CCO/N=C(\N)N=C(N)N
inactive: [1] -17.4% | [2] -5.8% | [3] 14.3% | [4] 2.7% | [5] -1.75% | [6] -1.9%

Cc1nc2cccc3ccc4c5ccccc5cc1c4c32
inactive: [2] 15.2% | [3] -25% | [4] 0.9% | [5] 21.6% | [6] 49.3%
active: [1] 70%

CC/C(CC(=O)CCC(=O)Nc1ccc(C)c(C)c1)=N\NC(=O)c1cc2ccccc2cc1O
inactive: [1] 45.2% | [2] 22.9% | [3] -13.4% | [4] -5.2% | [5] 44.6% | [6] 34.4%

COc1ccc(N2C(=O)C/C(=C/c3ccc(C(C)C)cc3)C2=O)cc1
inactive: [1] 9.35% | [2] -0.05% | [3] 11.9% | [4] -60% | [5] -13.8% | [6] 9.15%

N.N.N.N.O=C([O-])O.O=C([O-])[O-].[Co+3]
inactive: [1] 2.15% | [2] 3.4% | [3] 12.1% | [4] 26.9% | [5] 24.2% | [6] 8.95%

O=c1[nH]c(=O)n(C2OC(CO)C(O)C2Br)cc1Br (stereo not given)
inactive: [1] -2.25% | [2] -3.3% | [3] -6.8% | [4] -7.6% | [5] 0.65% | [6] 23.9%

C=CCc1cn(C2CC(OC(=O)c3ccc(Cl)cc3)C(COC(=O)c3ccc(Cl)cc3)O2)c(=O)[nH]c1=O (stereo not given)
inactive: [1] -8.85% | [2] -3.6% | [3] -18.8% | [4] -8.6% | [5] 0.6% | [6] -2.4%

COc1ccc(C(=O)/C=C/N)c(OC)c1
inactive: [1] 17.3% | [2] -25.4% | [3] 5.45% | [4] 20% | [5] 9.35% | [6] 10.9%

COC(=O)c1cc(NC(=O)Nc2cccc(C(C)=O)c2)cc(C(=O)OC)c1
inactive: [1] -9.75% | [2] 31.2% | [3] 25.6% | [4] -10.2% | [5] 37.6% | [6] 36.4%

ClCCOCCOc1ccc(C2CCCCC2)cc1
inactive: [1] 12.9% and -1.65% | [2] 11.9% and -0.75% | [3] 56% and -3.65% | [4] 24.1% and -10.8% | [5] 28.2% and 31.4% | [6] 13.8% and 9.05%

CCN(CC)C(=S)Oc1cc(Cl)c(Cl)cc1Cl
inactive: [1] -5.45% | [2] 3.8% | [3] -5.2% | [4] -2.55% | [5] 18.7% | [6] 21.2%

O=C1NC(=S)S/C1=C/C=C/c1ccccc1
inactive: [1] -21.4% | [2] 3.8% | [3] 7.7% | [4] 15.9% | [5] -5.2% | [6] 25.9%

c1ccc2nc(CCC3CCCCN3)ccc2c1 (stereo not given)
inactive: [1] 7.2% | [2] 7.5% | [3] -9.7% | [4] -14.2% | [5] -2.1% | [6] 17.1%

O=C1C=C(Nc2ccccc2)c2ccccc2C1=O
inactive: [1] -1.15% and 24.4% | [2] 16.4% and -8.6% | [3] 11.4% and 25.4% | [4] -14.5% and 19.9% | [5] 33.9% and 14.1% | [6] 15.2% and 12.2%

COc1cccc(C2C(C(=O)Nc3cc(=O)n(C)c(=O)n3C)=C(C)NC(C)=C2C(=O)Nc2cc(=O)n(C)c(=O)n2C)c1O
inactive: [1] -15.1% | [2] 13% | [3] 13.4% | [4] 12.2% | [5] 2.55% | [6] 14.8%

C=CCOc1cc2c(cc1C(CC)c1ccc(OCc3ccccc3)cc1)OCO2 (stereo not given)
inactive: [1] 31.9% | [2] 5.2% | [3] -2.85% | [4] 13.9% | [5] 0.9% | [6] -10.2%

Nc1nc(N)c2nc(SC34CC5CC(CC(C5)C3)C4)c(N)nc2n1
inactive: [1] -1.6% | [2] 2.05% | [3] -7.1% | [4] -20.8% | [5] -3.65% | [6] 1.4%

Cc1c(CCN2CCOCC2)c(N2CCOCC2)n2c(nc3ccccc32)c1C#N
inactive: [1] -14.7% | [2] -11.9% | [3] -9.2% | [4] 1% | [5] -16.3% | [6] -15%

Cc1ccc(SCC(O)=C2C(=O)CCCC2=O)cc1
inactive: [1] -11.4% | [2] -12.3% | [3] 15.1% | [4] -0.45% | [5] -2.25% | [6] -7.45%

N#CC(c1ccccc1)c1ccc(C(c2ccccc2)(c2ccccc2)C(C#N)c2ccccc2)cc1 (stereo not given)
inactive: [1] 17.4% | [2] 8.55% | [3] 13.9% | [4] 19.3% | [5] -4.8% | [6] 5.1%

O=P(O)(O)c1ccc(-c2ccc(I)cc2)cc1
inactive: [1] 11.7% | [2] -15.5% | [3] 7.45% | [4] 22.2% | [5] -8.8% | [6] 13.2%

C=CCCn1nc(-c2ccccc2)oc1=O
inactive: [1] -8.35% | [2] -28.5% | [3] -19.2% | [4] -2.75% | [5] -26.9% | [6] 6.1%

CSc1ccc(C2NC(=O)NC2=O)cc1 (stereo not given)
inactive: [1] -10.2% | [2] -14.6% | [3] -1.95% | [4] -9% | [5] 4.95% | [6] -10.1%

CC(C)=CCCC(C)CCOc1cccc(C)c1 (stereo not given)
inactive: [1] 3.65% | [2] 8.3% | [3] -6.95% | [4] -37.5% | [5] 11.6% | [6] 1.2%

CC(C)(O)C1CC(=O)C(C)(C2C(O)CC3(C)C4CC=C5C(CCC(O)C5(C)C)C4(C)C(=O)CC23C)O1 (stereo not given)
inactive: [1] 65% | [2] 63% | [3] 45% | [4] 42.9% | [5] 56.1% | [6] 47.6%

O=c1nc(NCc2ccco2)ccn1C1OC(CO)C(O)C1O (stereo not given)
inactive: [1] 12.3% | [2] 9.45% | [3] 12.6% | [4] 13.9% | [5] -0.2% | [6] 14.6%

O=C(Nc1ccc(Nc2ccc3c(c2)C(=O)c2ccccc2C3=O)c2c1C(=O)c1ccccc1C2=O)c1ccccc1
inactive: [1] -35.7% | [2] -15.2% | [3] -15.3% | [4] -36.7% | [5] -15.2% | [6] -25.6%

CC1(C)CC[C@]2(C(=O)O)CCC3(C)C(=CCC4[C@@]5(C)CC[C@H](OC6OCC(O)C(O)C6OC6OC(CO)C(O)C(O)C6O)C(C)(C)C5CC[C@]43C)C2C1 (stereo not given in full)
active: [1] 84.8% | [2] 85.2% | [3] 89.8% | [4] 87.7% | [5] 88.5% | [6] 87.5%

C=CCOC(=O)c1ccccc1
inactive: [1] 11.3% | [2] 6.5% | [3] 2.55% | [4] 11.4% | [5] -9.55% | [6] -16.6%

CCOC(=O)C(NC(=O)CC)(Nc1ccc(S(=O)(=O)Nc2nc(C)cc(C)n2)cc1)C(F)(F)F (stereo not given)
inactive: [1] -5.6% | [2] -3.4% | [3] 8.55% | [4] 21.6% | [5] 2.5% | [6] 7.65%

CC(=O)OCC(C)(O)C#N (stereo not given)
inactive: [1] -19.8% | [2] -0.2% | [3] 11.3% | [4] 4.05% | [5] -5.35% | [6] -22.6%

C/C(=N\NC(=S)Nc1nccs1)c1ccccn1
active: [1] 96.7% | [2] 97.8% | [3] 97.6% | [4] 90.5% | [5] 96% | [6] 98.4%

Reference: PubChem BioAssay (NCI)
